Legend:
Test in all cases: protein binding microarray; high values mean tight binding
Details in all cases: dsDNA, one strand shown
[1] = molecular target: RELARELA (p65 homodimer) (Homo sapiens, UniProt Q04206 1-307)
[2] = molecular target: p50p50 homodimer (Homo sapiens, UniProt P19838 7-356)
[3] = molecular target: T1, p52p52 homodimer (Homo sapiens, UniProt Q00653 4-332)
T1 sequence: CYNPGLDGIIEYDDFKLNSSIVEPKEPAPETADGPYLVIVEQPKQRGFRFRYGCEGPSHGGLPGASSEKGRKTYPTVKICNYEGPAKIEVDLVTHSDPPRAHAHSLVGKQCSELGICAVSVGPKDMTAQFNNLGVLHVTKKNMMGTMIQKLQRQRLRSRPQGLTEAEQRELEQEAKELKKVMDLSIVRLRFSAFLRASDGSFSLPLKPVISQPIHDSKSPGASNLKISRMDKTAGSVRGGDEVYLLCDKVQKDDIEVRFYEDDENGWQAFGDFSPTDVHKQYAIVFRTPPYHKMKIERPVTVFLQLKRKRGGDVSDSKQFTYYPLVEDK

[4] = molecular target: RELA (p65) subunit of heterodimer;p50 subunit (Homo sapiens;Homo sapiens, UniProt Q04206;P19838 1-307;7-356)
Chain of RELA (p65) subunit of heterodimer;p50 subunit (Q04206 1-307, chain 1 of 2): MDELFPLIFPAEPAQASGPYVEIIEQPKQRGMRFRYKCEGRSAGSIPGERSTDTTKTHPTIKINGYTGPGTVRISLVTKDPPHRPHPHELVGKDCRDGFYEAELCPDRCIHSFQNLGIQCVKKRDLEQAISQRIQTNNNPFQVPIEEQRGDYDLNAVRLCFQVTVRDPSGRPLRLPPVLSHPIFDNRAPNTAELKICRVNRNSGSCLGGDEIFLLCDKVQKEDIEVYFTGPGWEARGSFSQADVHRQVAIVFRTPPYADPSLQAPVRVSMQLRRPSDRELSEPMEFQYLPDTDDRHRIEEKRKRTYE
Chain of RELA (p65) subunit of heterodimer;p50 subunit (P19838 7-356, chain 2 of 2): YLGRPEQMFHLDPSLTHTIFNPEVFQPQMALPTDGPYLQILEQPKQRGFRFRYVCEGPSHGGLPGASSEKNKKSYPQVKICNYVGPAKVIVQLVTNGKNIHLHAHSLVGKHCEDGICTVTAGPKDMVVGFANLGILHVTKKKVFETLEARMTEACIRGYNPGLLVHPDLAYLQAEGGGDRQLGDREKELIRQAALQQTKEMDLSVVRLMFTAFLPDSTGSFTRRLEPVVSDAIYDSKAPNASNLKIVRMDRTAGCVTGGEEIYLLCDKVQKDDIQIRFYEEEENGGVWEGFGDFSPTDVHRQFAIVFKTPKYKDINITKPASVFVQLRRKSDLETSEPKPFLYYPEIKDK

[5] = molecular target: RELA (p65) subunit of heterodimer;p52 subunit (Homo sapiens;Homo sapiens, UniProt Q04206;Q00653 1-307;4-332)
[6] = molecular target: RELB subunit;p50 subunit (Homo sapiens;Homo sapiens, UniProt Q01201;P19838 120-401;7-356)
[7] = molecular target: T2, RELB subunit;p52 subunit (Homo sapiens;Homo sapiens, UniProt Q01201;Q00653 120-401;4-332)
T2 sequence 1: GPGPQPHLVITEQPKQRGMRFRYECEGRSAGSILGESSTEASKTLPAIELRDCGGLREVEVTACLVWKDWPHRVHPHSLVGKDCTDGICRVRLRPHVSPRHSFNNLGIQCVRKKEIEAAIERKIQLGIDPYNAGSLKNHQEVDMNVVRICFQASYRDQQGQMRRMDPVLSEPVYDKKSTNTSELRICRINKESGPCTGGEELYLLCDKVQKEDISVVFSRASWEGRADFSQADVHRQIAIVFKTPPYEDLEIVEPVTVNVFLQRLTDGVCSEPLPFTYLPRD
T2 sequence 2: T1 sequence

[8] = molecular target: C-Rel subunit;p50 subunit (Homo sapiens;Homo sapiens, UniProt Q04864;P19838 1-285;7-356)
[9] = molecular target: T3, C-Rel subunit;p52 subunit (Homo sapiens;Homo sapiens, UniProt Q04864;Q00653 1-285;4-332)
T3 sequence 1: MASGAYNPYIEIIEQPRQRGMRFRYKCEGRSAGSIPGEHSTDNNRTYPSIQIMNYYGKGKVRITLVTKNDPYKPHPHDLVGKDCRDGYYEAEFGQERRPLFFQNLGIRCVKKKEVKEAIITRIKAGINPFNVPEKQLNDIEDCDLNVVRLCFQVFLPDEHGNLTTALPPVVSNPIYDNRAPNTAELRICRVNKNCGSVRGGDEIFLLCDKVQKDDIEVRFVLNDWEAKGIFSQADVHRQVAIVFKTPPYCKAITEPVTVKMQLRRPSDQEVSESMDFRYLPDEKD
T3 sequence 2: T1 sequence

Chain of p50p50 homodimer (P19838 7-356): as the sequence (P19838 7-356, chain 2 of 2) above
Chain of RELARELA (p65 homodimer) (Q04206 1-307): as the sequence (Q04206 1-307, chain 1 of 2) above

Sequence	binding signal [1] [z-score]	binding signal [2] [z-score]	binding signal [3] [z-score]	binding signal [4] [z-score]	binding signal [5] [z-score]	binding signal [6] [z-score]	binding signal [7] [z-score]	binding signal [8] [z-score]	binding signal [9] [z-score]
CAAGTATTCCT	-0.0829	-1.19	-0.607	-0.839	-0.737	-0.975	-0.645	-0.507	-0.822
AGAGGCCTCCT	-0.539	-1.92	-0.785	-1.08	-1.07	-1.08	-0.973	-1.66	-0.937
AGGGATCTCCC	1.05	0.595	2.05	1.2	1.32	1.27	1.12	0.678	1.36
AGATAGATCCT	-0.82	-1.87	-0.716	-1.06	-1.23	-1.03	-0.915	-1.64	-0.98
GAAGTCTTCCC	0.246	-0.511	-0.37	-0.272	-0.339	-0.349	-0.537	0.175	-0.174
CAGTAATTCCC	2.18	0.948	0.804	1.12	0.865	0.722	0.71	1.31	1.05
CAAAGCGTCCT	-0.639	-1.46	-0.572	-0.956	-0.873	-0.99	-0.804	-1.53	-0.973
CGAAGACTCCC	-0.527	-0.307	-0.407	-0.172	-0.618	-0.262	-0.747	-0.657	-0.571
AAAATAGTCCT	-0.023	-0.728	-0.497	-0.709	-0.767	-0.806	-0.856	-0.761	-0.606
CGGTTATCCCT	0.134	0.215	0.38	0.0537	0.272	0.229	0.321	0.223	0.381
GAAGATACCCT	-0.565	0.622	0.0699	0.217	0.0853	0.142	0.032	-0.0626	2.91e-05
AGGAGCCTCCC	-0.27	-0.831	-0.599	-0.748	-0.852	-0.76	-0.789	-0.995	-0.719
GGGATGGCCCC	-0.135	0.31	1.6	0.79	1.15	0.678	0.614	0.492	0.746
GAATAGCTCCC	-0.473	-0.795	-0.577	-0.627	-0.84	-0.753	-0.873	-1.16	-0.82
GAGGAGCTCCT	-0.566	-1.81	-0.78	-1.13	-0.927	-1.05	-1.06	-1.73	-0.927
CGGGAGCTCCC	0.73	0.136	0.135	0.408	0.0305	0.0766	-0.106	-0.102	0.192
CGGGGGTCCCT	0.00646	1.14	0.985	0.963	1.07	1.06	1.23	0.761	0.926
GAAAAGGCCCC	-0.413	0.523	0.108	0.289	0.416	0.151	0.246	-0.101	0.313
AGGATACCCCC	0.417	1.14	0.992	1.34	1.29	1.01	1.54	0.882	1.24
CGGGGGGTCCC	0.448	0.975	2.05	1.38	1.59	1.28	1.67	1.04	1.59

Sequence	binding signal [1] [z-score]	binding signal [2] [z-score]	binding signal [3] [z-score]	binding signal [4] [z-score]	binding signal [5] [z-score]	binding signal [6] [z-score]	binding signal [7] [z-score]	binding signal [8] [z-score]	binding signal [9] [z-score]
AAATTCATCCT	0.0684	-0.972	-0.568	-0.664	-0.9	-0.972	-0.72	-1.11	-0.904
CAGGGGATCCC	1.59	1.03	1.66	1.73	1.49	1.12	1.18	0.893	1.42
CGAGATTTCCC	1.93	0.975	0.882	1.43	1.06	0.804	0.926	1.31	0.887
AAGGGGCTCCT	-0.668	0.769	0.959	0.032	0.753	0.344	0.791	-0.103	0.392
CGAATGATCCT	-0.807	-1.92	-0.659	-0.966	-0.935	-1.16	-0.928	-1.72	-0.968
GAGGTTATCCT	-0.457	-0.539	-0.329	-0.899	-0.657	-0.734	-0.759	-1.3	-0.681
CGAATGTCCCC	0.531	1.1	0.861	1.09	1.07	1.07	1.17	1.01	0.868
AAGGACTCCCC	0.78	0.758	0.493	0.844	0.665	0.692	0.442	0.76	0.388
GGAGGTATCCC	-0.331	-1.01	-0.304	-0.519	-0.401	-0.488	-0.395	-0.57	-0.276
GAGAGCGCCCT	-0.857	-1.91	-0.661	-0.903	-1.01	-1	-0.95	-1.31	-0.822
GAAAGGTTCCC	0.328	-0.486	-0.241	-0.184	-0.334	-0.203	-0.316	-0.141	-0.167
GGATAATCCCC	1.81	1.26	2.24	2.07	1.79	1.79	1.9	1.51	1.45
GAGTATTTCCC	2.24	0.925	1.05	1.27	1.1	0.527	0.505	1.24	1.14
AAAAAGCTCCT	-0.678	-1.47	-0.675	-1.01	-1.04	-1.17	-1.06	-1.49	-1.07
CAAGAAACCCT	-0.512	-0.321	-0.245	-0.525	-0.264	-0.492	-0.353	-0.467	-0.305
GGATTCCCCCT	2.01	1.46	2.93	2.64	2.73	2.83	2.57	2.03	2.78
CGAGGGTTCCC	-0.124	-0.573	-0.304	-0.206	-0.377	-0.397	-0.335	-0.0483	-0.0728
GGGGTCATCCT	-0.528	-0.376	-0.115	-0.626	-0.394	-0.425	-0.362	-0.494	-0.0992
CAGAACTTCCC	1.94	0.457	0.196	0.921	0.329	0.182	0.0935	0.664	0.413
CGATGTCTCCT	-0.49	-1.36	-0.736	-0.843	-0.849	-1.04	-0.858	-1.52	-0.895

Sequence	binding signal [1] [z-score]	binding signal [2] [z-score]	binding signal [3] [z-score]	binding signal [4] [z-score]	binding signal [5] [z-score]	binding signal [6] [z-score]	binding signal [7] [z-score]	binding signal [8] [z-score]	binding signal [9] [z-score]
CGAGGCATCCC	-0.716	-1.34	-0.635	-1.05	-0.831	-0.973	-0.906	-1.02	-0.807
AAGGGCCCCCT	-0.998	0.884	0.332	0.446	0.569	0.703	1.14	0.138	0.261
CAGTGGTCCCC	-0.00968	0.538	0.29	0.247	0.212	0.612	0.412	0.329	0.0114
AAGTTGTTCCT	-0.106	-1.19	-0.438	-0.58	-0.753	-0.971	-0.787	-0.889	-0.685
GAGGGTGTCCC	0.223	0.0932	0.206	0.366	0.191	0.314	0.399	0.469	0.107
CGGATGGCCCT	-1	-1.09	-0.625	-0.472	-0.684	-0.367	-0.331	-0.715	-0.706
GAAGTTATCCC	-0.0836	-0.295	-0.152	-0.31	-0.235	-0.113	-0.152	-0.126	-0.251
GAAGACCTCCT	-0.649	-2.61	-0.857	-0.905	-0.909	-1.23	-0.869	-1.61	-0.944
CGGAGCGCCCT	-0.577	-1.84	-0.701	-0.94	-0.911	-1.13	-0.954	-1.21	-1.01
CGGTGGATCCC	0.0568	0.42	2.32	0.748	1.33	0.911	1.38	0.293	1.43
GAGAAAGTCCC	1.97	1.14	1.91	1.51	1.47	1.81	1.7	1.39	1.69
CAAAAATCCCC	2.62	1.37	2.67	2.11	2.3	2.84	2.28	1.91	2.55
CGGTTTTTCCC	3.71	0.935	2.66	1.81	1.88	1.05	1.78	1.57	2.3
GAGAAGATCCC	-0.164	-0.0695	-0.271	-0.131	-0.161	-0.259	-0.387	-0.311	-0.307
AAATGTATCCT	-0.258	-1.3	-0.661	-0.932	-0.782	-0.907	-0.763	-1.32	-0.746
AGGAATATCCC	1.97	0.155	0.511	0.866	0.83	0.0984	0.231	0.402	0.834
AGGAAACTCCT	2.04	-0.999	-0.404	-0.105	-0.54	-0.699	-0.839	-0.168	-0.211
AAAGTCTCCCC	0.367	0.818	0.559	0.733	0.654	0.78	0.879	0.882	0.388
GAGTGCTTCCC	0.545	-0.398	-0.0563	-0.232	-0.157	-0.589	-0.383	-0.23	0.0743
AAGTGTTCCCC	0.872	0.916	0.928	1.24	0.915	1.13	1.14	1.33	0.844

From article PMC3218832
